Measurements: PubChem BioAssay (NCI)
This is part of a sample that, as a whole, favours compounds with a hit. Of some 79,000 tested, about 15% had one in any assay. No stated cut-off is given here; in the data, active means growth inhibition above about 70%; inactive means the rest.

Tests used:
[1] = NCI Yeast Anticancer Drug Screen. Data for the rad50 strain (AID 155);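 further: 0% = growth of vehicle-only cultures of the same strain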; details: S. cerevisiae rad50 strain growth inhibition; at 50.0 µM; hits give high values
Outline: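 Vehicle-treated cultures provide the reference for the growth inhibition reported for compound-exposed, repair-deficient yeast.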

[2] = NCI Yeast Anticancer Drug Screen. Data for the mec2-1 strain (AID 157); details: S. cerevisiae mec2-1 strain, at 50.0 µM, hits give high values
Outline: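 Cells of the genetically defined mec2-1 yeast strain are incubated with test compound. Inhibition of growth is calculated against vehicle-treated controls.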

[3] = NCI Yeast Anticancer Drug Screen. Data for the sgs1 mgt1 strain (AID 161);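 further: 0% = growth of cultures given vehicle only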; details: S. cerevisiae sgs1 mgt1 strain, at 50.0 µM, hits give high values
Outline: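 Test agents were incubated with a DNA-repair-mutant yeast strain. Growth was then read and compared against vehicle-treated controls.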

[4] = NCI Yeast Anticancer Drug Screen. Data for the cln2 rad14 strain (AID 165);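 further: 0% = growth equal to vehicle treated cultures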; details: S. cerevisiae cln2 rad14 strain, at 50.0 µM, hits give high values
Outline: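 The screen exposed genetically defined yeast (cln2 rad14) to test compounds and scored growth inhibition relative to vehicle-treated controls.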

[5] = NCI Yeast Anticancer Drug Screen. Data for the bub3 strain (AID 167); details: S. cerevisiae bub3 mutant strain, at 50.0 µM, hits give high values
Outline: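 Mutant yeast screening strain plus compound; vehicle-treated cultures serve as the 0% inhibition reference.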

[6] = NCI Yeast Anticancer Drug Screen. Data for the mlh1 rad18 strain (AID 175); details: S. cerevisiae mlh1 rad18 strain growth inhibition; at 50.0 µM; hits give high values
Outline: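 Compound-treated yeast growth, normalised to vehicle controls. Strain bears defined DNA repair mutations.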

Measured: growth inhibition

Clc1ccc(C2NC(c3ccc(Cl)cc3)NC(c3ccc(Cl)cc3)N2)cc1 (stereo not given)
inactive: [1] 28.4% | [2] 14% | [3] 35.5% | [4] -5.4% | [5] 8.75% | [6] -2%

CCCc1cc(=O)oc2c3c(c4c(c12)OC(C)(C)CC4)O[C@H](C)C(C)C3O (stereo not given in full)
inactive: [1] 24.8% | [2] 11.6% | [3] 11.6% | [4] 26.1% | [5] 47.6% | [6] 35%

O=C(NCc1ccccc1)C1C2CCC(C2)C1C(=O)NCc1ccccc1 (stereo not given)
inactive: [1] -0.85% | [2] 50.8% | [3] -1.95% | [4] -2.35% | [5] 22.9% | [6] -6.35%

CCCCNCCCC
inactive: [1] 2.15% | [2] 2% | [3] -27.1% | [4] -3.65% | [5] -8% | [6] -16.6%

COc1c2c(cc3c1-c1c(cc4c(c1OC)OCO4)CC(C)C(C)C3)OCO2 (stereo not given)
inactive: [1] 12.4% | [2] 24.4% | [3] 21% | [4] 15.2% | [5] 40.1% | [6] 29.6%

CCOC(=O)c1c[nH]c2c(Cl)c(C)ccc2c1=O
inactive: [1] -40.1% | [2] -48.1% | [3] -17.6% | [4] -110% | [5] -30.1% | [6] -4.75%

Cc1ccc(S(=O)(=O)SCC(=O)c2ccc(Br)cc2)cc1
inactive: [1] 27.4% | [2] -15.4% | [3] 29.1% | [4] 16.6% | [5] 4.35% | [6] 9.85%

OCc1c(CO)c(C(F)(F)F)n2c1CCC2
inactive: [1] 9.9% | [2] -4.1% | [3] 9.15% | [4] -14.3% | [5] 9.65% | [6] 2.55%

COc1ccc(-c2cc(=O)c3c(O)cc(O)cc3o2)c(OC)c1OC
inactive: [1] -22.2% | [2] -17.7% | [3] -21.1% | [4] 6.95% | [5] -26.6% | [6] 4.05%

C1=COC(C=Nc2ccccc2)CC1 (stereo not given)
inactive: [1] -12.3% | [2] 13.8% | [3] 4.5% | [4] -18.2% | [5] 15.8% | [6] -12.6%

COc1ccc(CC(=O)c2c(OC)c3c(c4c2OC(C)(C)CC4)OC(C)(C)CC3)cc1OC
inactive: [1] 21.1% | [2] -14.8% | [3] 8.1% | [4] 16.5% | [5] 33.9% | [6] 34.4%

O=NN(Cc1ccccc1)NC(=O)c1ccccc1
inactive: [1] 6.2% | [2] 28.1% | [3] 8.9% | [4] -8.4% | [5] 20.9% | [6] 11.2%

N#Cc1cccc(N2C(=O)c3c(c(-c4ccccc4)c(-c4ccc(Sc5ccc(-c6c(-c7ccccc7)c7c(c(-c8ccccc8)c6-c6ccccc6)C(=O)N(c6cccc(C#N)c6)C7=O)cc5)cc4)c(-c4ccccc4)c3-c3ccccc3)C2=O)c1
inactive: [1] -48.6% | [2] -44.2% | [3] -41% | [4] -14.8% | [5] -68.8% | [6] -60.8%

COc1ccccc1C(=O)N/N=C/c1ccccc1Cl
inactive: [1] 4.25% | [2] 35.3% | [3] 32.4% | [4] -4.3% | [5] 9.05% | [6] 30.1%

COc1ccc2cc1Oc1ccc(cc1)CC1c3cc(c(OC)cc3CCN1C)Oc1c(O)c(OC)cc3c1C(C2)N(C)CC3 (stereo not given)
inactive: [1] 14.6% | [2] -10.4% | [3] 10.8% | [4] 16.2% | [5] 15.8% | [6] 1.95%

Cn1c(=O)c2c(ncn2Cc2ccccc2)n(C)c1=O
inactive: [1] -1.65% | [2] -13.2% | [3] 3.95% | [4] -10.7% | [5] 45.1% | [6] 4%

CN1CC[C@H]([C@@H](O)c2ccccc2)C1=O
inactive: [1] 4.95% | [2] -7% | [3] -3.5% | [4] -34.4% | [5] 0.35% | [6] 5.7%

CC(C)C1CCC2(C)C(CCC3C(C)(CO)CCCC32O)C1 (stereo not given)
inactive: [1] -17.2% | [2] -6.85% | [3] 19.5% | [4] 1.45% | [5] 22.1% | [6] 10%

CCN(CC)C(=O)CNC(=O)c1c2nc3c(C(=O)NCC(=O)N(CC)CC)ccc(C)c3oc-2c(C)c(=O)c1N
inactive: [1] 16.9% | [2] 33.9% | [3] 8.95% | [4] 32.9% | [5] 10.9% | [6] 30.6%

Nc1cccc(CCc2nc(N)nc(N)c2-c2ccc(Cl)cc2)c1
inactive: [1] 0.6% | [2] 21.6% | [3] 13.8% | [4] 3.2% | [5] 8.85% | [6] -14.3%

CNCC(C(=O)C(CNC)c1ccccc1)c1ccccc1 (stereo not given)
inactive: [1] -1.15% | [2] -6.45% | [3] 11.4% | [4] 7.6% | [5] 4% | [6] 21.9%

CC(C)(C)NCC(O)c1ccc(O)c(CO)n1 (stereo not given)
inactive: [1] 1.3% | [2] -8.05% | [3] -19.4% | [4] 9.05% | [5] -8.9% | [6] -3.3%

O=Cc1cc(C=O)c2ccc(=O)[nH]c2n1
inactive: [1] 4.75% | [2] 0.5% | [3] -8.55% | [4] 0.65% | [5] -1.25% | [6] -3.5%

N#CC1=C(O)/C(=C\C=C\c2ccccc2)N(C(=O)c2ccccc2)C1=N
inactive: [1] 12.2% | [2] -7.6% | [3] -6.2% | [4] 10.2% | [5] -6.85% | [6] 19.1%

CCc1cccc(C)c1NC(=O)C(=O)CC(=O)c1ccc(Cl)cc1Cl
inactive: [1] 26.9% | [2] 14.8% | [3] 7.65% | [4] -35.4% | [5] 2.15% | [6] 27.2%

O=C(CCC/C(CC(=O)c1ccc(Cl)cc1)=N\NC(=O)c1cc2ccccc2cc1O)Nc1cccc([N+](=O)[O-])c1
inactive: [1] 52% | [2] 47.2% | [3] 52.9% | [4] 25.6% | [5] 6% | [6] 56.8%

COC(=O)C1=C(C(=O)OC)C2CCCOC2=C(C)C1 (stereo not given)
inactive: [1] -1.35% | [2] 12.1% | [3] -6.15% | [4] 41.2% | [5] 14.3% | [6] 7%

C#CC(C)(C)OC(=O)Nc1cccc(Cl)c1
inactive: [1] 12.8% | [2] -11.3% | [3] -16.1% | [4] -8.35% | [5] -20.6% | [6] 10.7%

CSc1ccc(/C=C/c2ccnc3ccccc23)cc1
inactive: [1] 11.8% | [2] 14.8% | [3] 20.7% | [4] -12.3% | [5] 4.7% | [6] 7.95%

CN1CCC=C(C(C)(C)O)C1
inactive: [1] -3.55% | [2] -4.45% | [3] -15.7% | [4] 11.3% | [5] -0.6% | [6] 2.35%

CCOC(=O)C(C#N)(Cc1c(-c2ccccc2)[nH]c2ccccc12)NC(C)=O (stereo not given)
inactive: [1] -4.25% | [2] 0.75% | [3] 4.85% | [4] -14.6% | [5] 7.9% | [6] 6.15%

O=C(NCCO)c1cc2ccccc2cc1O
inactive: [1] -1.9% | [2] -25.3% | [3] -10.4% | [4] -3.5% | [5] -17.9% | [6] 7.55%

CCC(O)CN(C)C (stereo not given)
inactive: [1] 8% | [2] -4.6% | [3] 6.65% | [4] -13.4% | [5] 0.85% | [6] 3.45%

CN(C)c1ccc(C(=O)O)cc1
inactive: [1] -0.75% | [2] 11.3% | [3] -20.4% | [4] -28.8% | [5] -17.6% | [6] -16.3%

COc1cc(/C=C(\C#N)C(N)=O)cc(Br)c1O
inactive: [1] -13.5% | [2] -24% | [3] 15.9% | [4] 8.65% | [5] 7.45% | [6] -7.35%

O=C(/C=C/c1ccccc1)NC(Cc1ccccc1)C(=O)O (stereo not given)
inactive: [1] -21% | [2] -11.4% | [3] -8.25% | [4] -5.55% | [5] -14.1% | [6] -12.2%

CSc1nc(NCc2ccc(Cl)cc2)c2[nH]c(C)nc2n1
inactive: [1] 7.7% | [2] -13.6% | [3] 18.4% | [4] -3% | [5] 20.1% | [6] 6.45%

Nc1c(I)cc([N+](=O)[O-])cc1I
inactive: [1] 32.8% | [2] 2.6% | [3] 18% | [4] -16.4% | [5] 25.9% | [6] 19.9%

CC(=O)c1cccc(NC(=O)Nc2ccc(Nc3ccccc3)cc2)c1
inactive: [1] 3.8% | [2] 6.5% | [3] 5.6% | [4] 2.6% | [5] 21.8% | [6] -0.8%

CNC(=O)CN(CC(N)=O)C(=O)NC
inactive: [1] -29.5% | [2] -20.3% | [3] -27.6% | [4] 0.65% | [5] -23% | [6] -35%
